We go through eight compounds from PubChem BioAssay (NCATS).

Structures are written as SMILES. Values joined by “and” are separate entries in the source; they are usually repeats but may differ in a detail not shown here. Identical values can stand only once. Records with an inconclusive call do not appear. Active and inactive are the calls of the source. Unless noted, the call rests on the fitted dose curve.

The target in experiment [1] is Peroxisome proliferator-activated receptor delta (Homo sapiens) (UniProt Q03181). The experiment can be described thus: qHTS assay for small molecule antagonists of peroxisome proliferator-activated receptor delta signaling (AID 588535; active means well fitted inhibition curve with a large enough effect in the signal ratio, with a control signal flat, not every such curve was filed as active; the % refers to the signal ratio). An outline of the steps:
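Antagonist-mode qHTS using GeneBLAzer PPAR-delta-UAS-bla HEK293T cells; compound exposure 18 hrs at 37 C over a titration. Ratiometric CCF4 fluorescence at 460/530 nm; concentration-response points fitted to the Hill equation.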
(In general: Quantitative high-throughput screening tests each substance at several concentrations.)

The target of experiment [2] is Peroxisome proliferator-activated receptor gamma (Homo sapiens) (UniProt P37231). The experiment can be described thus: qHTS assay for small molecule agonists of peroxisome proliferator-activated receptor gamma signaling (AID 588536; active means well fitted curve in the direction sought with a large enough effect in the signal ratio, with a control signal flat, not every such curve was filed as active; the % refers to the signal ratio;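 further: 0% = DMSO basal wells and 100% = rosiglitazone at 2 µM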). An outline of the steps:
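Beta-lactamase reporter read-out: CCF4 fluorescence (ex 405, em 460/530 nm) after 2 h at RT. HEK293 GeneBLAzer cells were treated for 16 h at 37 C. Hill fits gave EC50 and efficacy versus 2 uM rosiglitazone (100%) and DMSO (0%).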

Experiment [3] addresses Vitamin D3 receptor (Homo sapiens) (UniProt P11473). The experiment can be described thus: qHTS assay for small molecule antagonists of vitamin D receptor signaling (AID 588541).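 Further: receptor activated by calcitriol during compound treatment; series mostly up to about 77 µM; on the % scale 0 is the no-effect control and ±100 the full control effect.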 Put shortly:
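Antagonist-mode beta-lactamase reporter assay: HEK293T VDR-UAS-bla cells were exposed to titrated compound alongside 1-alpha,25-dihydroxyvitamin D3 at 3 nM final for 16 h. Values were normalized to the 50 nM agonist control and DMSO basal, with IC50 and efficacy from Hill equation fits.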

The target is the same in experiment [4]. Briefly: qHTS assay for small molecule agonists of vitamin D receptor signaling (AID 588543).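 Further: 0% = DMSO basal and 100% = reference agonist control.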 An outline of the steps:
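VDR-UAS-bla HEK293T cells, 2000/well, 2% charcoal-stripped FBS; compound titration 16 h at 37 C; CCF4 beta-lactamase ratio read. Normalized to 50 nM 1-alpha,25-dihydroxyvitamin D3 (100%) and DMSO; Hill fit gives EC50, efficacy.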

Experiment [5] can be described thus: qHTS assay for small molecule agonists of retinoid X receptor alpha signaling (AID 588544). The following applies: HEK293T RXRa-UAS-bla, beta-lactamase reporter, 18 h; 530 nm emission.
Experiment [6] addresses Retinoic acid receptor RXR-alpha (Homo sapiens) (UniProt P19793). The experiment is described as above.
The target of experiment [7] is Thyroid hormone receptor beta (Homo sapiens) (UniProt P10828). The experiment can be described thus: qHTS assay for small molecule agonists of thyroid hormone receptor beta signaling (AID 588545).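 Further: 0% = DMSO only and 100% = 10 nM T3.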 An outline of the steps: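 TR-UAS-bla GripTite HEK 293 cells (2500/well, medium with 2% charcoal/dextran FBS) were treated in agonist mode for 18 h at 37 C, titrated. Beta-lactamase was read by CCF4 ratio after 2 h; normalized to 10 nM T3 (100%) and DMSO, Hill-fitted for EC50 and efficacy.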
Chain of Thyroid hormone receptor beta (Homo sapiens) (P10828 whole entry, looked up): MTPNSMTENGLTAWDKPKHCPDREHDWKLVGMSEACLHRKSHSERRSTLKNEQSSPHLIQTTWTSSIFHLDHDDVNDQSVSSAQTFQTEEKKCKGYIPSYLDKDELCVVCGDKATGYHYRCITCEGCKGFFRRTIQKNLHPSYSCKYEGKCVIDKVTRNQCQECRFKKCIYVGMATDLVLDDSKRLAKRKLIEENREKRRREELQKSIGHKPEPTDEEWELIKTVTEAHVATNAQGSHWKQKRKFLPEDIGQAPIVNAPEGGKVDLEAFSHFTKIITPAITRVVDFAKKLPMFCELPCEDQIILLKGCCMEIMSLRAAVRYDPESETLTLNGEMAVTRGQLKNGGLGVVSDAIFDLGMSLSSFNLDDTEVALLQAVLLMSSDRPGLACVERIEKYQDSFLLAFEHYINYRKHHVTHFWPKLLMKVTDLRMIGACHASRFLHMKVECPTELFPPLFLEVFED

Experiment [8] in a line: qHTS assay for small molecule antagonists of retinoid X receptor alpha signaling (AID 588546; active means well fitted inhibition curve with a large enough effect in the signal ratio, with a control signal flat, not every such curve was filed as active; the % refers to the signal ratio; further: potency means the concentration at half of the fitted maximal effect;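 on max response: cells stimulated with 9-cis-retinoic acid as agonist; on the % scale 0 is the no-effect control and ±100 the full control effect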). As to conditions: HEK293T RXRa-UAS-bla, beta-lactamase ratio, antagonist mode; measured here: W530 green channel, cytotoxicity proxy. Put shortly: (§1)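 Beta-lactamase reporter inhibition, read as CCF4 fluorescence ratio (ex 405, em 460/530 nm) after 2 h at RT. HEK293T UAS-bla cells, 2500/well, were stimulated with 9-cis-RA at 500 or 100 nM final alongside test compound for 18 h at 37 C.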

The target of experiment [9] is Retinoic acid receptor RXR-alpha (Homo sapiens) (UniProt P19793). The experiment is described as above. As to conditions: HEK293T RXRa-UAS-bla, beta-lactamase ratio, antagonist mode. An outline of the steps:
as §1

Experiment [10] addresses Peroxisome proliferator-activated receptor gamma (Homo sapiens) (UniProt P37231). Briefly: qHTS assay for small molecule antagonists of peroxisome proliferator-activated receptor gamma signaling (AID 588537; active means well fitted inhibition curve with a large enough effect in the signal ratio, with a control signal flat, not every such curve was filed as active; the % refers to the signal ratio; further: potency means the concentration at half of the fitted maximal effect). An outline of the steps:
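Cell-based beta-lactamase assay; GW9662 served as the antagonist control. Stimulation used rosiglitazone, final 50 nM, 16 h, 37 C.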

Chain of Vitamin D3 receptor (Homo sapiens) (P11473 whole entry, looked up): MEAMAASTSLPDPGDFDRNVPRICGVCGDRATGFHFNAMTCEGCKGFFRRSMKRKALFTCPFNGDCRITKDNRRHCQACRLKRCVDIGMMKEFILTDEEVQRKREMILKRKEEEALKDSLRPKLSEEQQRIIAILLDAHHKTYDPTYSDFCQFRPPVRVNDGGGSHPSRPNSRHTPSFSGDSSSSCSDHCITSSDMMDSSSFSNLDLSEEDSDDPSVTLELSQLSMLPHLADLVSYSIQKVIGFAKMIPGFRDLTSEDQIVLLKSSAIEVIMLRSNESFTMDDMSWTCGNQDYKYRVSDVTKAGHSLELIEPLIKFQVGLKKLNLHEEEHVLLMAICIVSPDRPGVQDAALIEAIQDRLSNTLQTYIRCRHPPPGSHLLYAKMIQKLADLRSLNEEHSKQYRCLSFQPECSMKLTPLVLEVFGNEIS
Chain of Peroxisome proliferator-activated receptor delta (Homo sapiens) (Q03181 whole entry, looked up): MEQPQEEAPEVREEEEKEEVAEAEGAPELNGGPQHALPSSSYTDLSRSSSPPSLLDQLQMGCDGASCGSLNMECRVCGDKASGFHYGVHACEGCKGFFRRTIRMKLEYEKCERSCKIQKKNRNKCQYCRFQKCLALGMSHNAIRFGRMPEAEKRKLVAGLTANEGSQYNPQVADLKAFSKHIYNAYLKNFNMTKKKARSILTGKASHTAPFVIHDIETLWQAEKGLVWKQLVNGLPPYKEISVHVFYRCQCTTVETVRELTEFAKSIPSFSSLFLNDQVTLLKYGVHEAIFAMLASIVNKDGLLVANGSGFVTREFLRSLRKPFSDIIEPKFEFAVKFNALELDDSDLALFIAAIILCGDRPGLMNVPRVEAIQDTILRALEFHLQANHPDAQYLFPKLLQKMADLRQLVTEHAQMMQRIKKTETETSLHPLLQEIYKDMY
Chain of Retinoic acid receptor RXR-alpha (Homo sapiens) (P19793 whole entry, looked up): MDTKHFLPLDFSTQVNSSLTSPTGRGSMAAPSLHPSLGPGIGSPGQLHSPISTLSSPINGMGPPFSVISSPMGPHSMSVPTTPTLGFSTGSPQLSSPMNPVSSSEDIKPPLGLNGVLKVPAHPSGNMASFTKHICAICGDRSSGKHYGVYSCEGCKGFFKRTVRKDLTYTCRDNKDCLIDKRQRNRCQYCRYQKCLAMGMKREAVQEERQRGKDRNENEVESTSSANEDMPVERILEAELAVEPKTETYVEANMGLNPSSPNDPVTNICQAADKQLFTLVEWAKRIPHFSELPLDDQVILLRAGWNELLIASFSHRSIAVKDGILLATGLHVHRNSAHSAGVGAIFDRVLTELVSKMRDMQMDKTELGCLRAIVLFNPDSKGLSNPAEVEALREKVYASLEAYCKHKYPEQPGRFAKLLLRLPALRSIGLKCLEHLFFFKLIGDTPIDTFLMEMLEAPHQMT
Chain of Peroxisome proliferator-activated receptor gamma (Homo sapiens) (P37231 whole entry, looked up): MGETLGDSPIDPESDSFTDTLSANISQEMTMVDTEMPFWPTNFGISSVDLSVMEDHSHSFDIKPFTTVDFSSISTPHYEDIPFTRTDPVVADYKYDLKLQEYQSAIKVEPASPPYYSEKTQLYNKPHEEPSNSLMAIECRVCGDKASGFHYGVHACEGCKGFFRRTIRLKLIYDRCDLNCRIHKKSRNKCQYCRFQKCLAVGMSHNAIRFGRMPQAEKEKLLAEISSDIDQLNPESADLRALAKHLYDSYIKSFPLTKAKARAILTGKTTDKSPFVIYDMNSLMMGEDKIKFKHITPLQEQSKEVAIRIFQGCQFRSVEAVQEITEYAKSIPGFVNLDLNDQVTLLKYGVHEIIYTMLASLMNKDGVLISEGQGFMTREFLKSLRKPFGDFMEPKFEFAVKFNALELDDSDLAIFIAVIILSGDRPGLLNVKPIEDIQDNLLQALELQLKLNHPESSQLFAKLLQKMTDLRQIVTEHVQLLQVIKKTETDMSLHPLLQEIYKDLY

`CCCCCCCC/C=C\CCCCCCCC(=O)OC[C@@H](O)[C@H]1OC[C@H](O)[C@H]1O`: the outcome in experiment [1], in experiment [2], in [3], in experiment [4], in experiment [6] and in [7] was inactive. The max response in experiment [5] was -2.66%; in experiment [8], -8.17%; in experiment [9], -13.5% (inactive).
With `COC(C)=O`, the result in experiment [1], in [2], in [6] and in experiment [7] was inactive. For the same compound, the max response was -9.31% in [5], -2.37% in experiment [8] and 11.4% (inactive) in experiment [9].
In the case of `O=C(O)CC(O)(CC(=O)O)C(=O)O`, the outcome in experiment [1], in experiment [2], in experiment [3], in experiment [4], in [6] and in experiment [7] was inactive. The max response was 2.81% and -9.62% and -10.5% in [5]; -2.45% and -5.52% and -2.31% in experiment [8]; -0.99% (inactive) and 3.25% (inactive) and -0.625% (inactive) in experiment [9].
In the case of `CCCCCCCCCC(=O)O`, the outcome in [1], in [3], in experiment [4], in experiment [6] and in [7] was inactive. Moreover, the max response in [5] is 6.89% and 0.0203%; in [8], 6.37% and -10.5%; in [9], -2.15% (inactive) and -5.65% (inactive).
For `O=S(=O)(c1ccccc1)N(CC(F)(F)F)c1ccc(C(O)(C(F)(F)F)C(F)(F)F)cc1`, the compound was called inactive in experiment [1], in experiment [6] and in experiment [7]. The max response in experiment [5] was -15.6%; in experiment [8], -56.3%. The Potency in experiment [9] was 12.6 µM (active).
`CC(=O)S[C@@H]1CC2=CC(=O)CC[C@]2(C)[C@H]2CC[C@@]3(C)[C@@H](CC[C@@]34CCC(=O)O4)[C@H]12`: in experiment [10], the Potency was 39.8 µM (active). In addition, the call in experiment [7] was inactive.
`CN(C)Cc1ccccc1`: the outcome in experiment [1], in [2], in experiment [3], in [6] and in experiment [7] was inactive. Besides, the Potency entry in experiment [10] was “inactive”. In addition, the figures for the max response in experiment [5], in experiment [8] and in experiment [9] were -2.82%, -2.86% and -1.44% (inactive), respectively.
Consider `C=Cc1ccccc1`, for which the compound was called inactive in experiment [1], in [2], in experiment [3], in [4] and in experiment [6]. Moreover, the Potency entry in experiment [10] is “inactive”. The max response in experiment [5] was -4.91%; in [8], -10.4% and -6.3%; in [9], 1.17% (inactive) and -1.22% (inactive).
